Experimental findings from PubChem BioAssay (NCATS) are described below.

Results filed as inconclusive are left out. Where a call stands in place of a potency, no number is given. The source made the active and inactive calls. Calls follow the shape of the dose curve; as a rule, active = well fitted inhibition curve with a large enough effect; inconclusive = small, poorly fitted or top-dose-only effect; inactive = flat fitted curve, though single readings scatter.
Potency is read from the fitted curve at half-maximal effect.

The nature of the assay: P-glycoprotein substrates identified in KB-8-5-11 adenocarcinoma cell line, qHTS therapeutic library screen (AID 1346987). Also: nearly all actives have a fitted effect of over 65% in size. The note with it: KB-8-5-11 (P-gp overexpressing) viability, CellTiter-Glo, 72 h; series mostly up to 44.5 µM. An excerpt: The ATP-binding cassette transporters P-glycoprotein (P-gp) is known to limit brain penetration of many chemotherapy drugs. […] As such, we developed a high-throughput screen (HTS) to identify substrates of P-gp from a series of chemical libraries including the National Center for Advancing Translational Sciences Pharmaceutical Collection NPC, 2,816 compounds), testing a total of 10,804 compounds, most of which have known mechanisms of action. We used the CellTiter-Glo viability assay to test library compounds against the parental KB-3-1 human cervical adenocarcinoma cell line and the colchicine-selected sub-line KB-8-5-11 that over-expresses P-gp. KB-8-5-11 cells were also tested in the presence of a P-gp inhibitor (tariquidar) to assess reversability of transporter-mediated resistance. Of the tested compounds, a total of 90 P-gp substrates were identified including 55 newly identified P-gp substrates. Substrates were confirmed using an orthogonal killing assay against HEK-293 cells transfected with P-gp. As exemplars, we confirmed that […] (cyclin-dependent kinase inhibitor); AT9283, (Janus kinase 2/3 inhibitor); ispinesib (kinesin spindle protein inhibitor); gedatolisib (PKI-587, phosphoinositide 3-kinase/mammalian target of rampamycin inhibitor); GSK-690693 (AKT inhibitor); and KW-2478 (heat shock protein 90 inhibitor) were substrates , and direct ATPase stimulation was assessed. ABCG2 was also found to confer high levels of resistance to AT9283, GSK-690693 and gedatolisib, while ispinesib, AT7519 and KW-2478 were weaker substrates.
The HeLa derivative cell line, KB-3-1, and its colchicine-selected, P-gp-overexpressing subline, KB-8-5-11 were maintained in DMEM with 10% FCS and Pen/Strep with glutamine at 37 degree C in 5% CO2. For KB-8-5-11 cells, colchicine was added to the medium at a concentration of 100 ng/mL. HEK-293 cells transfected with empty vector (pcDNA) or vector containing human ABCB1 (MDR-19) or ABCG2 (R-5) have been described previously (Robey, Lin, Qiu, Chan & Bates, 2011) and were maintained in EMEM supplemented with 10% FCS, Pen/Strep and glutamine with 2 mg/ml G418 to select for the expression of the transporter. Cultures were confirmed to be free of mycoplasma infection using the MycoAlert Mycoplasma Detection Kit (Lonza, Walkersville, MD). For the screen, assay medium was identical to culture medium except for KB-8-5-11 where colchicine was excluded from the medium.
All cell lines were plated into 1536-well plates at 500 cells/well in 5 uL media. Compounds were then pinned in dose-response using a 1536-head pin tool (Kalypsis, San Diego, CA) and plates were incubated at 37 degree C in 5% CO2 for an additional 72 h. CellTiter-Glo reagent (Promega) was dispensed into the wells, incubated for 5 min and luminescence was read on a ViewLux instrument (Perkin-Elmer). Cytotoxic compounds were defined as those that yielded a curve class of -1.1, -1.2, -2.1, -2.2, -2.3, or -2.4, a maximum response of >50% and an AC50 of < 10 uM. Cherry-picked hits from screening analysis were tested with both the KB pair of cell lines, and the pcDNA (empty vector control) and MDR-19 (P-gp overexpressing) pair were tested, in the absence and presence of tariquidar.
(In general: Quantitative high-throughput screening tests each substance at several concentrations.)
Turning to `CC(C(=O)O)c1ccc(C2CCCCC2)c2ccccc12` (stereo not given), the Potency entry was “inactive”.
Take `CC(=O)O[C@H]1C[C@@H]2CC[C@@H]3[C@H](CC[C@@]4(C)[C@H]3C[C@H](N3CC[N+](C)(C)CC3)[C@@H]4OC(C)=O)[C@@]2(C)C[C@@H]1N1CC[N+](C)(C)CC1`: the Potency result is “inactive”.
Consider `COC1CC(O[C@H]2CC[C@]3(C)C4CC[C@@]5(C)C(=O)[C@]4(CC[C@@H]3C2)CC[C@@H]5C2=CC(=O)OC2)OC(C)C1OC1OC(COC2OC(CO)C(O)C(O)C2O)C(O)C(O)C1O` (stereo not given in full), for which the Potency is 2.19 µM (active).
For the molecule `C/C=C/C=C/C(=O)O[C@@H]1C=C2COC(=O)[C@]2(O)[C@@]2(C)CCCC(C)(C)[C@H]12`, the Potency entry was “inactive”.
Still for that read-out and setting: under `CCOC(=O)c1cnn(-c2ccccc2)c1NC(=O)c1cc2nc(-c3ccco3)cc(C(F)(F)Cl)n2n1` stands “inactive”; under `CC(=O)O[C@@H]1[C@@H](OC(C)=O)[C@H](C)O[C@@H](O[C@H]2[C@@H]3C=CO[C@@H](O[C@@H]4O[C@H](CO)[C@@H](O)[C@H](O)[C@H]4O)[C@@H]3[C@@]3(CO)O[C@@H]23)[C@@H]1OC(=O)/C=C/c1ccccc1`, “inactive”.
With `O=C1O[C@@H]2[C@@H](O)[C@H](O)O[C@@H]2[C@H]1O`, the Potency result was “inactive”.
For `CCCCCC(O)/C=C/C=O` (stereo not given), the Potency result is “inactive”.
With `CC(C)C[C@@H]1NC(=O)[C@@H]2C[C@@]34C[C@@H]5[C@@]6(C)CCCC(C)(C)C6CC[C@@]5(C)N(c5ccccc53)[C@H]4N2C1=O` (stereo not given in full), the Potency result is “inactive”.
Still for that read-out and setting: the result for `CCCCCCCCn1cc(CN(CC)CC)c2cc(-c3cnc(N)nc3)ccc21` reads 18.4 µM (active); that for `CC1(CO)CC(O)[C@]2(C(=O)O)CCC34CC3(C=CC3[C@]5(C)C(CC[C@]34C)C(C)(CO)[C@@H](O)[C@H](O)[C@@H]5O)C2C1` (stereo not given in full), “inactive”; that for `CC(O)(C(=O)O)C1CCC2(C)C1CCC1(C)C2CCC2C3(C)CCC(O)C(C)(COC4OC(CO)C(O)C(O)C4O)C3CCC21C` (stereo not given), “inactive”.
With `CS(=O)(=O)Nc1cc2occ(NC=O)c(=O)c2cc1Oc1ccccc1`, the Potency entry was “inactive”.
Regarding `Cn1nc(C(C)(C)C)cc1C(=O)N[C@@H](Cc1cccc(Cl)c1)C(=O)NCC#N`, the Potency result was “inactive”.
As for `C=C1C(=O)O[C@@H]2C[C@H](C)C3=CC(=O)[C@H](O)[C@@]3(C)C[C@H]12`, the Potency result is “inactive”.
Consider `C=C[C@@]12COC(=O)C(=C)[C@@H]1[C@@H](O)[C@H](C(=C)C(=O)OC)[C@@H](O)C2`, for which the Potency result is “inactive”.
`C=C1CC[C@@H]2[C@](C)(CO)[C@H](O)CC[C@@]2(C)[C@@H]1C/C=C1/C(=O)OCC1OC(=O)/C(=C/CO)C(O)C[C@@H]1C(=C)CC[C@@H]2[C@](C)(CO)[C@H](O)CC[C@]21C` (stereo not given in full): the Potency entry was “inactive”.
`Nc1ncnc2c1nc(Cl)n2C1OC2COP(=O)(O)OC2C1O` (stereo not given): the Potency was 1.46 µM (active).
For the molecule `CCC(=O)Oc1ccc2c(c1)CC[C@@H]1[C@@H]2CC[C@]2(C)[C@@H](OC(=O)CC)CC[C@@H]12`, the Potency was 10.3 µM (active).
With `CC[C@@H]1C[C@]1(NC(=O)[C@@H]1C[C@@H]2CN1C(=O)[C@H](C(C)(C)C)NC(=O)OCC(C)(C)CCCCc1cccc3c1CN(C3)C(=O)O2)C(=O)NS(=O)(=O)C1CC1`, the Potency result is “inactive”.
As to `CN(CC1COCCO1)S(=O)(=O)Nc1ccc2ccc3ncc(-c4cnn(C)c4)cc3c(=O)c2c1` (stereo not given), the Potency was 14.6 µM (active).
On to `Cc1ccc(C(C)C)c(O[C@@H]2O[C@H](CO)[C@@H](O)[C@H](O)[C@H]2O)c1`, for which the Potency result was “inactive”.
Regarding `Cn1c(SCC(=O)N2CCC[C@H]2C(=O)Nc2ccccc2-c2ccccc2)nc2ccccc21`, the Potency result is “inactive”.
As to `Clc1ccc(Nc2nc3ccccc3c3nc(C4CCCCC4)[nH]c23)cc1Cl`, the Potency was 16.4 µM (active).
Regarding `COc1ccc(-c2ccccc2)cc1NS(=O)(=O)c1cc(Cl)cc(Cl)c1O`, the Potency entry was “inactive”.
With `Cc1ccc(O)cc1Nc1ccnc(Nc2cccc(C(N)=O)c2)n1`, the Potency is 23.1 µM (active).
With `C[C@@H]1C[C@H]2C3C[C@H](F)C4=CC(=O)C=CC4(C)[C@@]3(F)[C@@H](O)CC2(C)[C@@]1(O)C(=O)COC(=O)C(C)(C)C` (stereo not given in full), the Potency result is “inactive”.
Regarding `C=CS(=O)(=O)O`, the Potency entry is “inactive”.
As for `NC(=O)N1CCC(CC(=O)N2CCC(C3c4ncc(Br)cc4CCc4cc(Cl)cc(Br)c43)CC2)CC1` (stereo not given), the Potency is 18.4 µM (active).
For the molecule `CC(=O)O[C@H]1CC(C)(C)CC2[C@]13CO[C@@]21CCC2[C@@]4(C)CC[C@H](O[C@@H]5OC[C@H](O[C@@H]6O[C@H](CO)[C@@H](O)[C@H](O)[C@H]6O[C@@H]6OC[C@@H](O)[C@H](O)[C@H]6O)[C@H](O)[C@H]5O[C@@H]5O[C@H](CO)[C@@H](O)[C@H](O)[C@H]5O)[C@@](C)(CO)C4CC[C@@]2(C)[C@]1(C)C[C@H]3O` (stereo not given in full), the activity change, negative = cytotoxicity is -5.92% [at 9.29 µM] (inactive).
As to `COc1ccccc1OCCNCC(O)CCOc1cccc2[nH]c3ccccc3c12` (stereo not given), the Potency was 18.4 µM (active).
For `CCNc1nc(Nc2cc(F)c(C(=O)N3CCOCC3)cc2OC)ncc1C(F)(F)F`, the Potency is 9.2 µM (active).
Regarding `CC1(C)CC[C@]2(C(=O)O[C@@H]3O[C@H](CO)[C@@H](O)[C@H](O)[C@H]3O)CC[C@]3(C)C(=CCC4[C@@]5(C)CC[C@H](O[C@@H]6O[C@H](C(=O)O)[C@H](O)[C@H](O)[C@H]6O)C(C)(C)C5CC[C@]43C)[C@@H]2C1` (stereo not given in full), the Potency result is “inactive”.
Turning to `CCC(=O)O`, the Potency entry is “inactive”.
On the same count and under the same terms, under `CC[C@H](C)/C=C(C)/C=C/C1=CC2=CC(=O)[C@]3(C)OC(=O)[C@@H](C(C)=O)[C@@H]3C2=CO1` stands “inactive”; under `CC(=O)c1ccc2c(c1)[C@H](NC(=O)c1ccc(F)c(Cl)c1)[C@H](O)C(C)(C)O2`, “inactive”.
In the case of `CC(=O)C=C=C1C(C)(C)CC(O)CC1(C)O[C@@H]1O[C@H](CO[C@H]2OC[C@](O)(CO)[C@H]2O)[C@@H](O)[C@H](O)[C@H]1O` (stereo not given in full), the Potency result is “inactive”.
As to `O=C(O)c1cccc(-c2ccc(-c3cn(C(=O)N4CCCCC4Cc4ccccc4)nn3)cc2)c1` (stereo not given), the Potency entry is “inactive”.
Same read-out and setting: under `Nc1nc(Nc2ccc3c(c2)CCC(N2CCCC2)CC3)nn1-c1cc2c(nn1)-c1ccccc1CCC2` (stereo not given) stands 14.6 µM (active).
The same measure, in the same setting: under `CCOC(=O)Nc1ccc2c(c1)N(C(=O)CN(C)C)c1ccccc1CC2` stands “inactive”.
